# From PubChem BioAssay (NCI)
# About 83,000 compounds went through this panel and 20% of them were active in at least one assay; those are over-represented in the sample as a whole.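 For each line, cells grew in 96-well plates with the test compound present at a single concentration for 48 hours.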 Activity calls are given as the source filed them. How the source made its calls: active means growth percent below 10; inactive means the rest.
# Test system: K-562 leukemia
# Test: NCI-60 one-dose screen, 48 h (100 = growth as untreated, 0 = no growth, -100 = all killed)
# Settings: 10 µM unless noted
row,Compound,growth
1,O=NN(Cc1cccnc1)C(=O)NC1CCCCC1,101% (inactive)
2,FC(F)(F)c1cccc(CNC2CCN(CCc3ccccc3)CC2)c1,30.1% (inactive)
3,COc1ccc(CCN2C(=O)/C(=C/c3ccc(C4Oc5ccccc5C5CC(c6cccc(OC)c6)=NN54)cc3)SC2=S)cc1 (stereo not drawn),105% (inactive)
4,COc1cc(-c2c3c(cn2S(=O)(=O)c2ccccc2)-c2nc(N)sc2CC3)cc(OC)c1OC,8.08% (active)
5,CCC1=C[C@@H]2CN(C1)Cc1c([nH]c3ccccc13)[C@@](C(=O)OC)(c1cc3c(cc1OC)N(C)[C@H]1[C@@](O)(C(=O)OC)[C@H](OC(C)=O)[C@]4(CC)[C@@H]5C[C@@H]5CN5CC[C@]31[C@@H]54)C2,-10% (active)
6,O=C(O)CCCN1C(=O)C2C3CCC(C3)C2C1=O (stereo not drawn),105% (inactive)
7,CCOC(=O)CSc1c(-c2ccccc2)c2cc(Cl)ccc2[nH]c1=O,84.1% (inactive)
8,COc1ccc(C2C3=C(COC3=O)N(CCO)c3cc4c(cc32)CCC4)cc1 (stereo not drawn),24% (inactive)
9,Cc1c(C(=O)OCCO)cc(-c2ccc(Cl)cc2)n1-c1ccc(Cl)cc1Cl,33% (inactive)
10,NC1C(N)C(N)C1N (stereo not drawn),99.5% (inactive)
11,Oc1[nH]c2ccccc2c1N=Nc1nnc2n1N=C(c1ccccc1)CS2,77.7% (inactive)
12,O=NN(C(=O)NC1CCC(C(=O)O)CC1)C1CCC(C(=O)O)CC1 (stereo not drawn),95% (inactive)
13,Nc1ccc(-c2nn3c(CCC(=O)c4nc5ncccc5[nH]4)nnc3s2)c(O)c1,105% (inactive)
14,CCOc1ccc2c(c1)CN(Cc1ccc(Cl)cc1)CO2,57.2% (inactive)
15,CCN(CC)CCCNc1ccnc2cc3ccccc3cc12,66.3% (inactive)
16,Cc1ccc2cccc(Oc3ccc(Nc4ncnc5onc(-c6ccccc6)c45)cc3)c2n1,76.7% (inactive)
17,CCCc1c(C)c2sc(=O)[nH]c2[nH]c1=O,107% (inactive)
18,CC(C)[C@H](NC(=O)Cn1cc(C(=O)O)nn1)C(=O)O,118% (inactive)
19,CC1CCCCN1CCCNC(=O)c1ccc2c(c1)sc1nc(-c3ccc(F)cc3)cn12 (stereo not drawn),77% (inactive)
20,CN(C)c1ccc(/C=C/c2ccnc3c(O)cccc23)cc1,5.89% (active)

row,Compound,growth
1,NC(=O)CSc1nc(-c2ccc(F)cc2)cc(-c2ccco2)n1,103% (inactive)
2,Clc1ccc(COc2ccc(Nc3ncnc4onc(-c5ccccc5)c34)cc2)cc1,89.9% (inactive)
3,O=S1(=O)N(Cc2ccccc2)[C@@H](Cc2ccccc2)C2O[C@H]2[C@H](Cc2ccccc2)N1Cc1ccccc1 (stereo partly drawn),23.4% (inactive)
4,COc1cc(/C=C2\CN(C)C/C(=C\c3cc(CN4CCCC4)c(O)c(OC)c3)C2=O)cc(CN2CCCC2)c1O,19.4% (inactive)
5,COc1cc(/C=C2\CN(S(=O)(=O)c3ccccc3)C/C(=C\c3cc(CN4CCCC4)c(O)c(OC)c3)C2=O)cc(CN2CCCC2)c1O,8.41% (active)
6,COc1ccc(-c2nc(N3CCN(C(=O)C4CCCCC4)CC3)c3c4c(sc3n2)CCCC4)cc1,0.112% (active)
7,Nc1cccc(Nc2cc(S(=O)(=O)O)c(N)c3c2C(=O)c2ccccc2C3=O)c1,101% (inactive)
8,CCCCNc1nc(NC(C)(C)C)nc(NC(C)(C)C)n1,20.8% (inactive)
9,COc1ccc(OC)c(NC(=O)/C(C#N)=C/c2ccco2)c1,88.5% (inactive)
10,O=c1oc2ccc(Br)cc2c(=O)n1-c1ccc(Cl)cc1F,6% (active)
11,COc1ccc(C2=NN(/C=C3\SC(=O)NC3=Nc3ccc(F)cc3)C(c3ccc(F)cc3)C2)cc1 (stereo not drawn),94.3% (inactive)
12,Nc1no[n+]([O-])c1-c1nnc2c(n1)-c1ccccc1C2=O,-14.9% (active)
13,C=CCN1C(=O)/C(=c2\sc3n(c2=O)NC2C(N=3)N(CC)C(=O)N2CC)c2ccccc21 (stereo not drawn),11.3% (inactive)
14,O=C1/C(=C/c2ccc(O)cc2)COc2ccc(O)cc21,55.9% (inactive)
15,COc1cc(/C=C/C(=O)c2c(C)nc3ccccc3c2/C=C/c2ccccc2)cc(OC)c1OC,6.02% (active)
16,O=c1oc2ccc(F)cc2c(=O)n1-c1ccc(Cl)cc1F,7.39% (active)
17,CC1(C)CC2(C)OC2C2(C1)N=NC(=Nc1ccccc1)O2 (stereo not drawn),19.5% (inactive)
18,CCN1C(=O)N(CC)C2Nn3c(s/c(=C4\C(=O)N(C(C)C)c5ccccc54)c3=O)=NC21 (stereo not drawn),13.8% (inactive)
19,O=c1c(-c2nc3ccccc3[nH]2)cc2ccccc2n1Cc1cn(Cc2ccc(F)cc2)nn1,17.7% (inactive)

# Test system: MALME-3M melanoma
# Test: as above
# Settings: 10 µM unless noted
row,Compound,growth
1,O=NN(Cc1cccnc1)C(=O)NC1CCCCC1,102% (inactive)
2,FC(F)(F)c1cccc(CNC2CCN(CCc3ccccc3)CC2)c1,74.8% (inactive)
3,COc1ccc(CCN2C(=O)/C(=C/c3ccc(C4Oc5ccccc5C5CC(c6cccc(OC)c6)=NN54)cc3)SC2=S)cc1 (stereo not drawn),97.8% (inactive)
4,COc1cc(-c2c3c(cn2S(=O)(=O)c2ccccc2)-c2nc(N)sc2CC3)cc(OC)c1OC,42.4% (inactive)
5,CCC1=C[C@@H]2CN(C1)Cc1c([nH]c3ccccc13)[C@@](C(=O)OC)(c1cc3c(cc1OC)N(C)[C@H]1[C@@](O)(C(=O)OC)[C@H](OC(C)=O)[C@]4(CC)[C@@H]5C[C@@H]5CN5CC[C@]31[C@@H]54)C2,-63.9% (active)
6,O=C(O)CCCN1C(=O)C2C3CCC(C3)C2C1=O (stereo not drawn),96% (inactive)
7,CCOC(=O)CSc1c(-c2ccccc2)c2cc(Cl)ccc2[nH]c1=O,114% (inactive)
8,COc1ccc(C2C3=C(COC3=O)N(CCO)c3cc4c(cc32)CCC4)cc1 (stereo not drawn),64.7% (inactive)
9,Cc1c(C(=O)OCCO)cc(-c2ccc(Cl)cc2)n1-c1ccc(Cl)cc1Cl,76.2% (inactive)
10,NC1C(N)C(N)C1N (stereo not drawn),114% (inactive)
11,Oc1[nH]c2ccccc2c1N=Nc1nnc2n1N=C(c1ccccc1)CS2,103% (inactive)
12,O=NN(C(=O)NC1CCC(C(=O)O)CC1)C1CCC(C(=O)O)CC1 (stereo not drawn),104% (inactive)
13,Nc1ccc(-c2nn3c(CCC(=O)c4nc5ncccc5[nH]4)nnc3s2)c(O)c1,93% (inactive)
14,CCOc1ccc2c(c1)CN(Cc1ccc(Cl)cc1)CO2,30.1% (inactive)
15,CCN(CC)CCCNc1ccnc2cc3ccccc3cc12,40.6% (inactive)
16,Cc1ccc2cccc(Oc3ccc(Nc4ncnc5onc(-c6ccccc6)c45)cc3)c2n1,84.1% (inactive)
17,CCCc1c(C)c2sc(=O)[nH]c2[nH]c1=O,108% (inactive)
18,CC(C)[C@H](NC(=O)Cn1cc(C(=O)O)nn1)C(=O)O,101% (inactive)
19,CC1CCCCN1CCCNC(=O)c1ccc2c(c1)sc1nc(-c3ccc(F)cc3)cn12 (stereo not drawn),98.3% (inactive)
20,CN(C)c1ccc(/C=C/c2ccnc3c(O)cccc23)cc1,-2.62% (active)

row,Compound,growth
1,NC(=O)CSc1nc(-c2ccc(F)cc2)cc(-c2ccco2)n1,110% (inactive)
2,Clc1ccc(COc2ccc(Nc3ncnc4onc(-c5ccccc5)c34)cc2)cc1,92.7% (inactive)
3,O=S1(=O)N(Cc2ccccc2)[C@@H](Cc2ccccc2)C2O[C@H]2[C@H](Cc2ccccc2)N1Cc1ccccc1 (stereo partly drawn),67.8% (inactive)
4,COc1cc(/C=C2\CN(C)C/C(=C\c3cc(CN4CCCC4)c(O)c(OC)c3)C2=O)cc(CN2CCCC2)c1O,86% (inactive)
5,COc1cc(/C=C2\CN(S(=O)(=O)c3ccccc3)C/C(=C\c3cc(CN4CCCC4)c(O)c(OC)c3)C2=O)cc(CN2CCCC2)c1O,-51.6% (active)
6,COc1ccc(-c2nc(N3CCN(C(=O)C4CCCCC4)CC3)c3c4c(sc3n2)CCCC4)cc1,-56.2% (active)
7,Nc1cccc(Nc2cc(S(=O)(=O)O)c(N)c3c2C(=O)c2ccccc2C3=O)c1,105% (inactive)
8,CCCCNc1nc(NC(C)(C)C)nc(NC(C)(C)C)n1,87.3% (inactive)
9,COc1ccc(OC)c(NC(=O)/C(C#N)=C/c2ccco2)c1,80.3% (inactive)
10,O=c1oc2ccc(Br)cc2c(=O)n1-c1ccc(Cl)cc1F,-30.6% (active)
11,COc1ccc(C2=NN(/C=C3\SC(=O)NC3=Nc3ccc(F)cc3)C(c3ccc(F)cc3)C2)cc1 (stereo not drawn),94.3% (inactive)
12,Nc1no[n+]([O-])c1-c1nnc2c(n1)-c1ccccc1C2=O,64% (inactive)
13,C=CCN1C(=O)/C(=c2\sc3n(c2=O)NC2C(N=3)N(CC)C(=O)N2CC)c2ccccc21 (stereo not drawn),67.6% (inactive)
14,O=C1/C(=C/c2ccc(O)cc2)COc2ccc(O)cc21,100% (inactive)
15,COc1cc(/C=C/C(=O)c2c(C)nc3ccccc3c2/C=C/c2ccccc2)cc(OC)c1OC,36.3% (inactive)
16,O=c1oc2ccc(F)cc2c(=O)n1-c1ccc(Cl)cc1F,-19.6% (active)
17,CC1(C)CC2(C)OC2C2(C1)N=NC(=Nc1ccccc1)O2 (stereo not drawn),57.1% (inactive)
18,CCN1C(=O)N(CC)C2Nn3c(s/c(=C4\C(=O)N(C(C)C)c5ccccc54)c3=O)=NC21 (stereo not drawn),71.4% (inactive)
19,O=c1c(-c2nc3ccccc3[nH]2)cc2ccccc2n1Cc1cn(Cc2ccc(F)cc2)nn1,12.8% (inactive)
